# EP2 antag = human EP2 receptor antagonists, primary screen, TR-FRET cAMP, C6 glioma cells; Prostaglandin E2 receptor EP2 subtype (Homo sapiens), P43116; C6 glioma cells expressing human EP2; cells stimulated with saturating PGE2; inhibition, % at 25 µM; 0.52% of 260,000 active;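 active means percent inhibition above 40 after rounding to a whole number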;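 further: rat C6 glioma host cells with rolipram phosphodiesterase inhibitor present; the protocol text gives 20 µM as final concentration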
# CHT allo act = CHT positive allosteric modulators, primary screen, cell-based, membrane potential dye, choline EC20; High affinity choline transporter 1 (Homo sapiens), Q9GZV3; CHT-expressing cells; stronger effect = higher value; LV-AA mutant CHT in HEK293 cells; B-score at 10 µM; 0.49% of 310,000 active;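 active means initial fluorescence not abnormally high and integrated response B-score, plate-corrected, over 3 SD above library mean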
# Target sequence (Q9GZV3 whole entry, looked up): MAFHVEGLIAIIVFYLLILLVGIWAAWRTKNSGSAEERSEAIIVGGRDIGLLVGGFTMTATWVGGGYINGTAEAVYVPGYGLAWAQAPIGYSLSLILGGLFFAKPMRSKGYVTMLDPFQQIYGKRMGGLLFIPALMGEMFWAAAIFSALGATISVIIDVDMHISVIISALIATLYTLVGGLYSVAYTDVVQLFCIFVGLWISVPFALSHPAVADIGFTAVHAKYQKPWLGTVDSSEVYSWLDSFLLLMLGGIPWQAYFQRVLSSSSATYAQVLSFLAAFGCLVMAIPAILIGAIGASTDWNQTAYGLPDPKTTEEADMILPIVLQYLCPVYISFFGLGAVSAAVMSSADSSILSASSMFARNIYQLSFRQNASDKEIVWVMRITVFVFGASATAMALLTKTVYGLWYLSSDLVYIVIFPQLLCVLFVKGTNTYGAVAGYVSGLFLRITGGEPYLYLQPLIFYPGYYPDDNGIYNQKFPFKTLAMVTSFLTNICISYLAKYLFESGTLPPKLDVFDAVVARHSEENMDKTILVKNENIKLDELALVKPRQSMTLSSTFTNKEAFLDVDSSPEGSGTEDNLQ
# EP2 modulator = EP2 receptor modulators, cAMP readout, primary screen, cell-based, HTRF cAMP, PGE2 stimulation | 0.83% of 260,000 active | AID 940, 2007 | induction, % at 25 µM | EP2-expressing cells, cAMP HTRF FRET, PGE2 co-stimulation;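 active means compounds whose cAMP rise, as percent of the full-agonist control response, exceeds 60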;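 further: rat C6 glioma line stably carrying human EP2 under a CMV promoter; the protocol text gives 20 µM as final concentration; 100% = response of wells given 1 µM PGE2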
# CHT block = inhibitors of human choline transporter CHT. High affinity choline transporter 1 (Homo sapiens), Q9GZV3. B-score at 10 µM. AID 488975, 2010. CHT-expressing cells, membrane potential dye, choline response; stronger effect = lower value. 0.86% of 310,000 active;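 active means B-score over 3 SD under the library average, and starting fluorescence ratio not unusually high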;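 further: choline stimulus applied at its EC90 after an EC20 pre-addition; B-score computed on integrated fluorescence ratio after choline addition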
# EP2 cAMP induct = cAMP induction in EP2, EP4, beta2-AR and parental cells, confirmation, counter-screen for EP2 modulator project, cell-based, five parallel assays, C6 glioma, HEK293; AID 1080, 2008; 47% of 1,300 active; shares compounds with EP2 modulator; calls only at 20 µM (by protocol); cAMP HTRF induction; plus low (about EC15) PGE2 agonist;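 active means cAMP induction above 50% in the main assay while under 30% in all four parallel counter assays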;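 further: rat C6 glioma cells stably expressing human EP2 receptor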
# * hit, by the source's call; i = inactive; x = no result shown; + = active, no number. The list is not random: actives were taken first. Their share in the collection is about 2%.
SMILES,EP2 antag,CHT allo act,EP2 modulator,CHT block,EP2 cAMP induct
CCn1c(N2CCN(S(=O)(=O)c3ccc(F)cc3)CC2)nc2ccccc21,6.1,i,-90.2,i,x
COc1cccc(N=c2oc3c(C)ncc(CO)c3cc2C(=O)Nc2ccccc2OC)c1,x,x,67.8*,x,i
CC(=O)Oc1ccc(CN2CCc3c(nc(N4CCCCC4)[nH]c3=O)C2)cc1,8.2,x,-45.2,x,x
COc1ccc(-n2c(COc3cccc4ccccc34)nnc2SCC#N)cc1,9.5,i,7.2,i,i
COc1cccc(-c2nc(N3CC(C)CC(C)C3)c3ccccc3n2)c1O (stereo unspecified),x,x,69.7*,x,+
O=C(O)c1ccc(CNCc2cccc(Cl)c2Cl)cc1,6.9,i,68.2*,i,i
FC(F)(F)c1cc(-c2ccccc2)nc2nc(N3CCOCC3)sc12,10.3,i,67.1*,i,+
COc1cc(C(=O)NCc2nc(-c3cccnc3)n[nH]2)cc(OC)c1OC,7.0,x,4.8,x,x
CC(C)(C)C1=NN(CCC(N)=O)C(=O)c2cc3ccccc3n2C1,x,x,-15.1,x,x
C[C@H](CCC(=O)O)[C@H]1CC[C@H]2[C@@H]3[C@@H](O)C[C@H]4C[C@@H](O)CC[C@]4(C)[C@H]3C[C@@H](O)[C@]12C,45.2*,x,31.9,x,x
CCOCC(=O)Nc1cc(C(F)(F)F)ccc1Oc1cccc(Br)c1,11.3,i,65.2*,i,+
C=C(C)COc1ccc2c(c1)CC[C@@H]1[C@H]3C/C(=N/O)C(=O)[C@]3(C)CC[C@@H]21,30.1,x,63.1*,x,i
Cc1ccccc1OCC(=O)N/N=C1\SCC(=O)N1Cc1ccccc1,7.7,i,-47.5,i,x
CCCCc1c(O)c2ccccc2[nH]c1=O,11.9,i,x,i,x
CC(C)CCn1c(-c2nonc2N)nc2ccccc21,10.9,i,69.7*,i,i
Cc1ccc(-n2nc3c(c2NC(=O)c2ccc(Br)o2)CSC3)c(C)c1,5.1,i,51.7,i,i
O=C(c1nc2ccccc2s1)C1CCN(C(=O)c2ccn[nH]2)CC1,x,x,-29.1,x,x
CCCNC(=O)c1onc(CSc2ccncc2)c1C(=O)NCCC,14.3,i,3.2,i,x
Cc1ccc(-c2n[nH]c(CCNC(=O)CCc3n[nH]c(=O)c4ccccc34)n2)cc1,7.4,x,-16.9,x,x
COC(=O)CSc1nnc(-c2ccc(O)cc2)o1,7.8,x,-0.8,x,x
CCn1nccc1C(=O)Nc1ccc(Cl)cc1Cl,8.4,i,38.4,i,x
CCCN(CCC)C(C)C(=O)NCC1(c2ccccc2)CCCC1 (stereo unspecified),1.0,i,73.6*,i,+
Cc1ccc(NC(=O)C2CCCN(c3ncnc4c3nc3n4CCCCC3)C2)nc1 (stereo unspecified),x,i,x,i,x
Cc1cccc2nc(C(C)C)c(NC3CCCC3)n12,6.7,x,-4.6,x,x
Cc1cccc2cc(C(c3nnnn3C3CCCC3)N(Cc3ccccc3)Cc3ccco3)c(=O)[nH]c12 (stereo unspecified),14.6,x,44.4,x,x
SMILES,EP2 antag,CHT allo act,EP2 modulator,CHT block,EP2 cAMP induct
CCC(C)Nc1nc2c(c(=O)n(C)c(=O)n2C)n1CC(O)COc1ccc(OC)cc1 (stereo unspecified),8.0,x,8.2,x,x
CC(NC(=S)Nc1ccc([N+](=O)[O-])cc1)c1ccncc1 (stereo unspecified),12.4,i,-45.5,i,x
O=C(Nc1cc([N+](=O)[O-])ccc1C(=O)NCCN1CCOCC1)c1ccccc1,x,i,x,i,x
O=C(CSCc1c(Cl)cccc1Cl)Nc1ccccc1-c1ccccc1,6.5,i,75.0*,i,i
CC[n+]1c(C)n(C)c2cc(S(=O)(=O)N(C)C)ccc21,7.2,i,10.6,i,x
CCC(=Nc1ccccc1O)C1=C(O)CC(c2ccccc2)CC1=O (stereo unspecified),9.1,i,-38.7,i,x
CCOc1ccc(C2=Nn3c(nnc3-c3ccccc3OC)SC2)cc1,6.5,i,74.1*,-5.27*,+
COc1ccc2[nH]c(=O)c(CN(CC3CCCO3)C(=O)NC3CCCCC3)cc2c1 (stereo unspecified),16.3,x,-21.1,x,x
COc1cc(-c2noc(-c3cccc(Cl)c3)n2)cc(OC)c1OC,2.1,i,54.9,i,+
O=C(C1CC1)N1CCC(Cn2nc(-c3cccs3)ccc2=O)CC1,x,x,-21.7,x,x
COc1ccc(-c2cc(C(F)(F)F)nc(NC3CCCC3)n2)cc1OC,8.2,i,68.3*,i,i
CN(C1CCCCC1)S(=O)(=O)c1ccc2c(c1)c(=O)c(C(=O)NCCCN1CCCC1)cn2C,9.9,i,-3.5,i,x
CN(C)CCC(=O)[C@]1(O)CC[C@@H]2[C@H]3CC=C4C[C@@H](O)CC[C@]4(C)[C@@H]3CC[C@]21C,64.9*,x,-49.0,x,x
N#Cc1cc2c(nc1SCc1ccccc1)CCCC2,27.3,i,22.8,i,x
COc1ccc(C(=O)OCC(=O)c2c(N)n(C)c(=O)n(C)c2=O)cc1OC,4.4,i,-26.2,i,x
COc1cccc(NC(=O)Nc2ccc3c(c2)N(C)C(=O)CS3)c1,42.3*,i,-36.4,i,x
COc1ccc(-c2cc(-c3ccccc3)nc(N3CCCC3)n2)cc1OC,5.3,i,63.8*,i,i
COc1ccc(CCNC(=O)CSc2nc(-c3ccccc3)cc(C(F)(F)F)n2)cc1OC,9.8,x,-85.5,x,x
Cc1cccc(-c2nc(=S)c3c(n2Cc2ccco2)CCCC3)c1,6.8,i,65.8*,i,i
COc1ccc(-n2c(Cc3ccccc3)nnc2SCc2ccc([N+](=O)[O-])cc2)cc1,7.3,i,31.1,i,x
C=CCSc1nc(Oc2ccccc2)c2sccc2n1,8.2,i,69.3*,i,i
CCCn1c(Nc2nc3ccccc3n2C)nc2ccccc21,7.8,i,70.5*,i,i
Cc1ccc(S(=O)(=O)NCC(=O)OCN2C(=O)c3ccccc3C2=O)cc1,7.8,i,67.5*,i,i
CC(=O)c1ccc(N=Nc2ccc(C)cc2)cc1,1.9,x,-23.0,x,x
CCOC(=O)C1C2C=CC3(CN(C(C)C)C(=O)C13)O2 (stereo unspecified),9.7,x,13.8,x,x
CSc1nnc2c3ccccc3c3ccccc3c2n1,x,x,76.4*,x,+
N#Cc1cn(-c2ccccc2)nc1-c1cc2ccccc2oc1=O,7.8,i,65.0*,i,i
CCSc1nc2sc3c(c2c(=O)n1CC)CC(C)(C)OC3,5.8,i,52.4,i,i
Cc1cc(N)c2cc(NC(=O)Nc3ccc4nc(C)cc(N)c4c3)ccc2n1,48.7*,x,61.5*,x,i
Cc1ccc(C2CC(c3cccs3)=NN2C(=O)c2ccc(Br)o2)cc1 (stereo unspecified),9.6,i,57.2,i,i
